According to PubChem BioAssay (EPA / NIEHS):
Several values for one entry are separate records, joined by “and”; a condition that tells them apart may be missing. Equal values may be shown once. A structure can be active in one record and inactive in another. Activity calls are given as the source filed them. The calls were made as follows: active = hit-call score of the fitted dose curve at least 0.9, where 1 is the maximum; inactive = score below 0.9.

How the values were obtained:
[1] = APR_HepG2_NuclearSize_72hr: Apredica 72-hour HepG2 Assay for Nuclear Size (AID 2282925); settings: high-content imaging, actives raise or lower the signal
Method in brief: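 HepG2 cells dosed 72 h at 0.39–200 uM (10 concentrations, duplicate) in 0.5% v/v DMSO final. Fixed, Hoechst 33342-stained nuclei imaged; nuclear diameter measured by automated image analysis. Bidirectional fit versus DMSO.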

[2] = ATG_CRE_CIS: Attagene CIS-FACTORIAL HepG2 Assay for human cAMP Responsive Element (CRE) binding protein 3 (AID 2282926); settings: HepG2 CRE cis-reporter, Attagene multiplexed mRNA; actives raise or lower the signal
Method in brief: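 HepG2 cells transiently transfected with cis-element-driven multiple reporter transcription units; CRE reporter mRNA measured 24 h after dosing by RT-PCR, 6-FAM labelling, HpaI digestion and capillary electrophoresis. Bidirectional fit versus DMSO baseline.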

[3] = molecular target: CCAAT/enhancer-binding protein beta (Homo sapiens) (UniProt P17676); experiment: ATG_C_EBP_CIS: Attagene CIS-FACTORIAL HepG2 Assay for human CCAAT/Enhancer Binding Protein (C/EBP) beta (AID 2282927); settings: HepG2 Attagene cis-factorial transcription factor reporter; actives raise or lower the signal
Sequence of CCAAT/enhancer-binding protein beta (Homo sapiens) (P17676 whole entry, looked up): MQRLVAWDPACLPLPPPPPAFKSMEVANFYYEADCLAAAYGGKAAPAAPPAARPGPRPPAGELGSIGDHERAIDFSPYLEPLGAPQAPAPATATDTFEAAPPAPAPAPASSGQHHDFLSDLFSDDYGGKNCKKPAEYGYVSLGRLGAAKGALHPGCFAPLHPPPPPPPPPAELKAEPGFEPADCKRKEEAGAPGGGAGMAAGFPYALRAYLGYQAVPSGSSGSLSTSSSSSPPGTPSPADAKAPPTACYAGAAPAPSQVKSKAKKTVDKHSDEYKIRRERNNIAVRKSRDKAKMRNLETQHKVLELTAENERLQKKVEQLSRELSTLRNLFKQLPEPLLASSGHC
Method in brief: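 HepG2, transient MRTU transfection, 24 h treatment. RT-PCR plus CE fluorescence; DMSO negative control, bidirectional fit.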

[4] = ATG_DR4_LXR_CIS: Attagene CIS-FACTORIAL HepG2 Assay for human Liver X Receptor (LXR), DR4 submotif (AID 2282929); settings: HepG2 Attagene DR4 cis-reporter, mRNA transcription; actives raise or lower the signal
Method in brief: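 HepG2, transient MRTU transfection, cis-element (DR4) promoter; 24 h compound exposure; total RNA → oligo(dT) RT → PCR → 6-FAM primer extension → HpaI cut → CE. Gain/loss vs DMSO, bidirectional fit.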

[5] = molecular target: Aryl hydrocarbon receptor (Homo sapiens) (UniProt P35869); experiment: ATG_Ahr_CIS: Attagene CIS-FACTORIAL HepG2 Assay for human Aryl Hydrocarbon Receptor (Ahr) (AID 2282930); settings: HepG2 AhR cis-factorial reporter transcription; actives raise or lower the signal
Sequence of Aryl hydrocarbon receptor (Homo sapiens) (P35869 whole entry, looked up): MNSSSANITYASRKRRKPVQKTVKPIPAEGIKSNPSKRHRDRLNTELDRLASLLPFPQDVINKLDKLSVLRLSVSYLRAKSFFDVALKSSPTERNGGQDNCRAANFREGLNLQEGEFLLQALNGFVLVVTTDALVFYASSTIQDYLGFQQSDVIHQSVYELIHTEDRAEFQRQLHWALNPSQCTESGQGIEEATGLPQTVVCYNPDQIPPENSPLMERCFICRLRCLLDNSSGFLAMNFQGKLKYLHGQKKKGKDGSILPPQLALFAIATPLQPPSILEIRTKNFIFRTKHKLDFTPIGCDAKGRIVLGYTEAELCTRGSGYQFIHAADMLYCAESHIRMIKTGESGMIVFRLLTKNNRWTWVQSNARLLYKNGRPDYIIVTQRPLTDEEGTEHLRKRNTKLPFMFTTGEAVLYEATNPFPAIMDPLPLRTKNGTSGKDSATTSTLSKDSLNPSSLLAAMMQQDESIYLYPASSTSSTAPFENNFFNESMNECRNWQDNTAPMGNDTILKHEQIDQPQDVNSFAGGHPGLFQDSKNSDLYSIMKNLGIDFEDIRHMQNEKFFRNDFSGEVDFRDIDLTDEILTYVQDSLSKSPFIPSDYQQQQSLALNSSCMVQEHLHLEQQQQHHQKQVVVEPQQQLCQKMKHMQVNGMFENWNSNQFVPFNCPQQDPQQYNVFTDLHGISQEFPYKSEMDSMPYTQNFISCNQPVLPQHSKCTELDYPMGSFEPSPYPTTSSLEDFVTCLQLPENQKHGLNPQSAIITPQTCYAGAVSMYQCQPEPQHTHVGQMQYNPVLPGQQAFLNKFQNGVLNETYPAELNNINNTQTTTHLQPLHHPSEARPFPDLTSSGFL
Method in brief: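 Endogenous factor activity is tracked through cis-promoter reporter units transfected into HepG2 cells. Transcript levels at 24 h are read by fluorescent RT-PCR and capillary electrophoresis, with activity in either direction scored relative to DMSO.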

[6] = ATG_AP_1_CIS: Attagene CIS-FACTORIAL HepG2 Assay for human Activator Protein 1 (AP-1) (AID 2282931); settings: HepG2 Attagene cis-factorial AP-1 reporter mRNA; actives raise or lower the signal
Method in brief: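 Transient MRTU transfection of HepG2 → 24 h chemical treatment → RNA isolation, RT-PCR, 6-FAM labelling, HpaI digest → capillary electrophoresis. Fit: bidirectional, DMSO negative control.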

[7] = ATG_AP_2_CIS: Attagene CIS-FACTORIAL HepG2 Assay for human Activator Protein 2 (AP-2) (AID 2282932); settings: HepG2 AP-2 cis-reporter, Attagene transcription factor profiling; actives raise or lower the signal
Method in brief: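 Multiplexed mRNA reporter assay in HepG2: cis-regulated units report endogenous factor activity after 24 h treatment. Fluorescence from capillary electrophoresis of RT-PCR products gives the signal, with DMSO as baseline.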

[8] = ATG_BRE_CIS: Attagene CIS-FACTORIAL HepG2 Assay for human Bone Morphogenetic Protein (BMP) Response Element (BRE) (AID 2282933); settings: HepG2 BMP response element reporter, Attagene transcription factor profiling; actives raise or lower the signal
Method in brief: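 Transient MRTU transfection of human HepG2 liver cells; 24 h compound treatment; total RNA isolated, reverse-transcribed, PCR-amplified, 6-FAM labelled, HpaI-cut, capillary electrophoresis. DMSO = negative control/baseline, bidirectional fit.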

[9] = molecular target: Retinoic acid receptor alpha (Homo sapiens) (UniProt P10276); experiment: ATG_DR5_RAR_CIS: Attagene CIS-FACTORIAL HepG2 Assay for human Retinoic Acid Receptor Alpha (RARE), DR5 submotif (AID 2282934); settings: HepG2 Attagene cis-factorial RARE DR5 reporter, mRNA; actives raise or lower the signal;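 as to AC50: reporter responds to endogenous RAR alpha beta and gamma in HepG2 not RARA alone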
Sequence of Retinoic acid receptor alpha (Homo sapiens) (P10276 whole entry, looked up): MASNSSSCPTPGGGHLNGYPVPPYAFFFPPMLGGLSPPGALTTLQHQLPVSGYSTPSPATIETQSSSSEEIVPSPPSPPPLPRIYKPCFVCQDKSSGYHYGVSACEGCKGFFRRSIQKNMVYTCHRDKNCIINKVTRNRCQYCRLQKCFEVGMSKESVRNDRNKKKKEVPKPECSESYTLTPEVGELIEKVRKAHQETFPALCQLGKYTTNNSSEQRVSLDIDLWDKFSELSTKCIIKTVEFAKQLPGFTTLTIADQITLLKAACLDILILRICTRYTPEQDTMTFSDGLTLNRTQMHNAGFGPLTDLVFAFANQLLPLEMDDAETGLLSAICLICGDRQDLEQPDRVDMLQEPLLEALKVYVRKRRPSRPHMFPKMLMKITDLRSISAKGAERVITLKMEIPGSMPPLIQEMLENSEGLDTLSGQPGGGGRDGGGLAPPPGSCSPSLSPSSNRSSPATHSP
Method in brief: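 After 24 h of chemical exposure, transiently transfected HepG2 cells were lysed for total RNA; the DR5-regulated reporter transcript was quantified via RT-PCR and capillary electrophoresis, with activity fitted bidirectionally against DMSO.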

[10] = ATG_E_Box_CIS: Attagene CIS-FACTORIAL HepG2 Assay for human Enhancer Box (E-box) (AID 2282936); settings: HepG2 E-box cis-reporter transcription, actives raise or lower the signal
Method in brief: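 First, HepG2 cells receive multiple cis-regulated reporter constructs by transient transfection. Next, chemicals are applied for 24 h. Finally, reporter mRNA is quantified via RT-PCR and capillary electrophoresis, with DMSO as baseline.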

[11] = ATG_M_61_CIS: Attagene CIS-FACTORIAL HepG2 Assay for M61 Transcription Factor (Internal Marker) (AID 2282937); settings: HepG2 Attagene CIS-FACTORIAL M61 internal marker reporter; actives raise or lower the signal
Method in brief: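 Human liver HepG2, transient MRTU transfection (cis promoter elements), 24 h compound. Total RNA → oligo(dT) RT → PCR → FAM label → HpaI → CE. Internal background marker; bidirectional fitting, DMSO = baseline.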

[12] = ATG_EGR_CIS: Attagene CIS-FACTORIAL HepG2 Assay for human Early Growth Response 1 (EGR1) (AID 2282938); settings: HepG2 Attagene CIS-FACTORIAL EGR reporter mRNA; actives raise or lower the signal
Method in brief: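 Transient transfection of human HepG2 with multiple cis-regulated reporter units, chemical exposure 24 h, total RNA isolated. Reverse transcription, PCR, fluorescent labelling and capillary electrophoresis quantify reporter transcripts; activity fitted bidirectionally against DMSO.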

[13] = ATG_M_19_CIS: Attagene CIS-FACTORIAL HepG2 Assay for M19 Transcription Factor (Internal Marker) (AID 2282939); settings: HepG2 Attagene CIS-FACTORIAL M19 internal marker reporter; actives raise or lower the signal
Method in brief: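 Transfect HepG2 with MRTU reporter library → dose chemical, 24 h → isolate total RNA, reverse-transcribe with oligo(dT) → PCR, 6-FAM label, HpaI cut (2 h, 37 C) → capillary electrophoresis. Bidirectional fit vs DMSO.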

[14] = molecular target: Hepatocyte nuclear factor 3-beta (Homo sapiens) (UniProt Q9Y261); experiment: ATG_FoxA2_CIS: Attagene CIS-FACTORIAL HepG2 Assay for human Forkhead box A2 (FOXA2) (AID 2282942); settings: HepG2 cis-reporter transcription factor activity, 24 h; actives raise or lower the signal
Sequence of Hepatocyte nuclear factor 3-beta (Homo sapiens) (Q9Y261 whole entry, looked up): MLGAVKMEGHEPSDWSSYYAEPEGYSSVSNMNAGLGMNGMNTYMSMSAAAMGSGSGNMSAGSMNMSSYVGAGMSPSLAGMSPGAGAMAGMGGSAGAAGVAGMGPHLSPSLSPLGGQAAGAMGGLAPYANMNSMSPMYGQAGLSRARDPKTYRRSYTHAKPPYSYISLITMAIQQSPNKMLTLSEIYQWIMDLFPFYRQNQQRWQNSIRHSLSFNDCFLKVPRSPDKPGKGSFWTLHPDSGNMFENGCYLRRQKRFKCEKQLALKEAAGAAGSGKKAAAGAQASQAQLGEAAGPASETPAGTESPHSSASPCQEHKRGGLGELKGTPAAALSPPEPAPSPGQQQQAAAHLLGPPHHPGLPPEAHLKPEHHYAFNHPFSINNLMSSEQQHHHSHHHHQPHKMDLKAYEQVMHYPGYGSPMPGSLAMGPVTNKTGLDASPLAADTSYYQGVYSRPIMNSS
Method in brief: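 Transient MRTU transfection of HepG2 liver cells; 24 h treatment; total RNA → oligo(dT) RT → PCR → FAM primer extension → HpaI cut → CE. Bidirectional fit vs DMSO.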

[15] = ATG_FoxO_CIS: Attagene CIS-FACTORIAL HepG2 Assay for human Forkhead box O (FoxO) (AID 2282943); settings: HepG2 Attagene cis-reporter, FoxO element, mRNA; actives raise or lower the signal
Method in brief: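 Transfected HepG2 reporter cells exposed to test chemical for 24 h; reporter RNA measured by reverse transcription, PCR and fluorescent capillary electrophoresis; curves fitted for increases and decreases against DMSO.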

[16] = ATG_GATA_CIS: Attagene CIS-FACTORIAL HepG2 Assay for human GATA Binding Protein (AID 2282944); settings: HepG2 GATA cis-element reporter, Attagene multiplex mRNA; actives raise or lower the signal
Method in brief: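 Transient MRTU transfection, HepG2, 24 h compound exposure. Total RNA → oligo(dT) RT → PCR → 6-FAM primer extension → HpaI cut → CE. Bidirectional fit vs DMSO.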

[17] = ATG_CMV_CIS: Attagene CIS-FACTORIAL HepG2 Assay for human CMV (Internal Marker) (AID 2282928); settings: HepG2 CMV promoter reporter, transcription factor profiling; actives raise or lower the signal;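 also: endpoint acts as a background internal control marker rather than a target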
Method in brief: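 Endogenous transcription factor activity read in HepG2 via transfected cis-promoter reporter units. After 24 h dosing, reporter mRNA measured by RT-PCR/capillary electrophoresis; gain or loss of signal fit relative to DMSO.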

[18] = molecular target: Transcription factor E2F1 (Homo sapiens) (UniProt Q01094); experiment: ATG_E2F_CIS: Attagene CIS-FACTORIAL HepG2 Assay for human E2F Transcription Factor 1 (AID 2282935); settings: HepG2 Attagene cis-reporter, E2F reporter RNA transcripts; actives raise or lower the signal
Sequence of Transcription factor E2F1 (Homo sapiens) (Q01094 whole entry, looked up): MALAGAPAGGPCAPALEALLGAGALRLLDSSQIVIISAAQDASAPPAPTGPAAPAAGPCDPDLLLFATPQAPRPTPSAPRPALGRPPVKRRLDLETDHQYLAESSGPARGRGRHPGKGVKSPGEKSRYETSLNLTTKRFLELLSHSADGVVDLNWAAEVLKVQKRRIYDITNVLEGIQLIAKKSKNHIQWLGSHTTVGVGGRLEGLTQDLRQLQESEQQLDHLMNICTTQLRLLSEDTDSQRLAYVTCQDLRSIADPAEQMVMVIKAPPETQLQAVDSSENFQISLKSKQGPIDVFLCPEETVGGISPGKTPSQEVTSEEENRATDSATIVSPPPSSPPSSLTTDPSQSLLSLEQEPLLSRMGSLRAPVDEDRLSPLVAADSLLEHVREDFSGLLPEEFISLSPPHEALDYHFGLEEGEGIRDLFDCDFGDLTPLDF
Method in brief: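 Measures reporter transcript levels via RT-PCR with capillary electrophoresis detection in HepG2 cells harboring cis-regulated reporter units; 24 h post-dose; bidirectional curve fitting with DMSO as baseline.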

[19] = ATG_ERE_CIS: Attagene CIS-FACTORIAL HepG2 Assay for Estrogen Response Element (ERE) (AID 2282940); settings: HepG2 ERE cis-reporter, Attagene RNA transcript; actives raise or lower the signal
Method in brief: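 Transient MRTU transfection of human HepG2; cis-element promoters; 24 h dosing; total RNA → RT (oligo dT) → PCR → 6-FAM primer extension → HpaI digest → CE fluorescence. Bidirectional fit, DMSO baseline.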

[20] = ATG_Ets_CIS: Attagene CIS-FACTORIAL HepG2 Assay for human Erythroblast Transformation Specific (ETS) (AID 2282941); settings: HepG2 ETS cis-reporter transcription, actives raise or lower the signal
Method in brief: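 Steps: transfect HepG2 with multiple reporter units; treat compound 24 h; isolate RNA, DNase-treat, reverse-transcribe; PCR-amplify, label with 6-FAM, digest with HpaI; separate by capillary electrophoresis. Activity fitted both directions versus DMSO.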

Measured: AC50

C#C[C@]1(O)CC[C@H]2[C@@H]3CCc4cc(O)ccc4[C@H]3CC[C@@]21C
active: [2] 66.9 µM and 26.4 µM and 37 µM | [3] 158 µM | [4] 100 µM and 34 µM | [5] 19.8 µM and 9.23 µM | [6] 47.3 µM | [7] 167 µM and 46.7 µM | [8] 75.6 µM and 48.6 µM | [9] 61 µM and 81.7 µM and 24.8 µM | [10] 41.2 µM and 29.9 µM | [13] 171 µM | [15] 180 µM and 72.5 µM and 50.9 µM | [16] 139 µM and 142 µM
inactive: [1] | [2] | [3] | [4] | [5] | [6] | [7] | [8] | [9] | [10] | [11] | [12] | [13] | [14] | [15] | [16]

CCCCCCCC1CCCC1=O (centres undefined)
inactive: [2] | [3] | [17] | [4] | [5] | [6] | [7] | [8] | [9] | [18] | [10] | [11] | [12] | [13] | [19] | [14] | [15] | [16]

CC(=O)C1=C(C)[C@@H]2C[C@@]3(C1)[C@H](C)CC[C@H]3C2(C)C
inactive: [3] | [7] | [8] | [10] | [12] | [20] | [14] | [15] | [16]
active: [2] 76.3 µM | [17] 68.8 µM | [4] 58.8 µM | [5] 55.3 µM | [6] 76.9 µM | [18] 139 µM | [11] 75.3 µM | [13] 100 µM | [19] 68.1 µM
